In the supplement of paper PMC12819154, “High-throughput peptide-centric local stability assay extends protein–ligand identification to membrane proteins, tissues and bacteria” (Nature Structural & Molecular Biology, 2025):

The targets below were run with Cc1nc(Nc2ncc(C(=O)Nc3c(C)cccc3Cl)s2)cc(N2CCN(CCO)CC2)n1 [dasatinib] (assay: log2 fold change of tryptic peptide abundance, ligand vs vehicle (limited proteolysis) (log2 ratio); higher = more trypsin-susceptible (destabilized)). Conditions: ligand concentration: 5 uM; sample: K562 cleared lysate.

UniProt P55263, sequence (P55263 whole entry, looked up): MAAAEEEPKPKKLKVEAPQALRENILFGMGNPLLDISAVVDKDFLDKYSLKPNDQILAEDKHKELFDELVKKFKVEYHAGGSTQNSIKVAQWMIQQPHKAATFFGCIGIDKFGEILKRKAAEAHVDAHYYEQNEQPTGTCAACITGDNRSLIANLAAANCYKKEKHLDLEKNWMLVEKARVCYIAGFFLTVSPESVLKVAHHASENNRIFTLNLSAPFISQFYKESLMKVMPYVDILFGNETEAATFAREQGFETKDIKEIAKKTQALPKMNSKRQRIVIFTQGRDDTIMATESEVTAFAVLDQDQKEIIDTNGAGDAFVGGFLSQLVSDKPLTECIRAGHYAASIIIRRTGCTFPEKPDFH
UniProt O14976, sequence (O14976 whole entry): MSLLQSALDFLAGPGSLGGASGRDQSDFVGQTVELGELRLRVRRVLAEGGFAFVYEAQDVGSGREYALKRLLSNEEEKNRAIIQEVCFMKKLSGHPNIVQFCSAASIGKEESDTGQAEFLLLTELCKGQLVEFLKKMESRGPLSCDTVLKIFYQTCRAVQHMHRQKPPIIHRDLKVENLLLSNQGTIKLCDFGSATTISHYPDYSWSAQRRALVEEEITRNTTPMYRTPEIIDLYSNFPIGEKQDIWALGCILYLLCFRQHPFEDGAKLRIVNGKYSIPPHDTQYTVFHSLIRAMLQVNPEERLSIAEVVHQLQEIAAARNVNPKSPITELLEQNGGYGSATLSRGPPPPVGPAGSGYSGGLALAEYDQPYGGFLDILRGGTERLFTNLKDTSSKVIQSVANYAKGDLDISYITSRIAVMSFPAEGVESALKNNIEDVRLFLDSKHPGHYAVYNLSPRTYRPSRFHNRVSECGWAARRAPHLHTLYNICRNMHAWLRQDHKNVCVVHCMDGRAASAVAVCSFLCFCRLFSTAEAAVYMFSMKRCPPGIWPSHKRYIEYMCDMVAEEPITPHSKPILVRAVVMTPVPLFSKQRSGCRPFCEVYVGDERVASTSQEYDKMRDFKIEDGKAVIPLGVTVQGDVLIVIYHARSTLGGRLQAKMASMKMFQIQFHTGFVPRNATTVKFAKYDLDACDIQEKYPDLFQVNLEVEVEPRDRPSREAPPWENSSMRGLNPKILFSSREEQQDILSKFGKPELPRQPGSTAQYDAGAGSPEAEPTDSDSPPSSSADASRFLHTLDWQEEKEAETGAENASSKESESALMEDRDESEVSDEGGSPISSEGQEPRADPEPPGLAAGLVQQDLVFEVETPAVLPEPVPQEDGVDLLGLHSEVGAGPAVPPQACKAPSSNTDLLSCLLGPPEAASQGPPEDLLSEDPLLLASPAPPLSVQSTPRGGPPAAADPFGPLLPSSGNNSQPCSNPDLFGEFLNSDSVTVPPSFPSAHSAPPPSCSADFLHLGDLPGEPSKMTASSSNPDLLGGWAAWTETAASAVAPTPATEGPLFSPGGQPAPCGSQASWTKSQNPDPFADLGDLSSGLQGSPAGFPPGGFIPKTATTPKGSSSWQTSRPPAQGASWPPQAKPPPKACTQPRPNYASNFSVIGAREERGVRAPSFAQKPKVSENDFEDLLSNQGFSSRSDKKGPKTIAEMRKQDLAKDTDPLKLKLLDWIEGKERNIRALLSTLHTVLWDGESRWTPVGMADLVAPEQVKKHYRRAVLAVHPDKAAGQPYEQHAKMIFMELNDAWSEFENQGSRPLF
UniProt Q16513, sequence (Q16513 whole entry, looked up): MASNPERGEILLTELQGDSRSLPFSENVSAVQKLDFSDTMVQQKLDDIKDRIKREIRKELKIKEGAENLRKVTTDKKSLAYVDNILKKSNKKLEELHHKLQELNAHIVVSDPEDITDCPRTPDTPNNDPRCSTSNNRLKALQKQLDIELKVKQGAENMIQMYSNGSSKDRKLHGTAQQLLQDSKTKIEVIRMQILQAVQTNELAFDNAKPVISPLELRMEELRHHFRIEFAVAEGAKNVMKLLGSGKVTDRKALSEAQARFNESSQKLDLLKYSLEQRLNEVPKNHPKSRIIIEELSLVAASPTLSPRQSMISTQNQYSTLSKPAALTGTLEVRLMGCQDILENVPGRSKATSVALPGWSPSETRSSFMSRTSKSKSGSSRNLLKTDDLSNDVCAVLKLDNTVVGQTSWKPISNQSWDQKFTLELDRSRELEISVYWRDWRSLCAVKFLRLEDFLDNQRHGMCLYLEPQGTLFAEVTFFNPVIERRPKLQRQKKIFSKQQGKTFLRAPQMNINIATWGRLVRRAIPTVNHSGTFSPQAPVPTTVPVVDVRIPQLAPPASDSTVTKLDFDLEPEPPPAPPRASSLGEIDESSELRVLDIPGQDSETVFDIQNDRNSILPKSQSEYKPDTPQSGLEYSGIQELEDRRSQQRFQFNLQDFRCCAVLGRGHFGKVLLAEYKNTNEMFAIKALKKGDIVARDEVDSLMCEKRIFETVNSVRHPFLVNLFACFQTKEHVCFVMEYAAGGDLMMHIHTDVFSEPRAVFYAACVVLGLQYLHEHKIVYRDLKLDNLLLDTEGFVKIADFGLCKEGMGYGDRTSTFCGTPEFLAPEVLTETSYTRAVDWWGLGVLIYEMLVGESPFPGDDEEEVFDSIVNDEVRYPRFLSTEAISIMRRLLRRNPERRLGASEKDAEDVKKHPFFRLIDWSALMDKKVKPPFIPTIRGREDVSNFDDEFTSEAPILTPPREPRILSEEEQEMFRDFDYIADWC

| Target | log2 fold change |
| --- | --- |
| ADK (peptide sequence: TGCTFPEKPDFH, peptide start residue: 351) (UniProt P55263) | -0.858 |
| GAK (peptide sequence: AIIQEVCFMK, peptide start residue: 81) (UniProt O14976) | -2.44 |
| UniProt Q16513 (peptide sequence: IFETVNSVR, peptide start residue: 708) | 0.751 |
